The results in this text go back to PubChem BioAssay (Tox21).

Several values for one entry are separate records, joined by “and”; a condition that tells them apart may be missing. Equal values may be shown once. Records with an inconclusive call do not appear. Some compounds were tested as several samples or in several runs, with calls that do not always agree. Activity calls are given as the source filed them. Unless noted, the call rests on the fitted dose curve; in most records, active means well fitted curve in the direction sought with a large enough effect in the repeat runs; inconclusive means weak or mixed curves; inactive means no such curve, though single readings can be large; an effect the other way counts as inactive or inconclusive.

Test [1] can be described thus: qHTS assay to identify small molecule antagonists of the retinoid acid receptor (RAR) signaling pathway - cell viability counter screen (AID 1159551). Further: nearly all actives have a fitted effect of over 35% in size. In a few lines: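 Viability of C3RL4 cells is quantified from ATP by luminescence after 6 h treatment at 37 C with compounds and 1 uM retinol.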
Background: Quantitative high-throughput screening tests each substance at several concentrations.

The nature of test [2]: qHTS assay to identify small molecule antagonists of the estrogen related receptor (ERR) signaling pathway from Tox21 library - cell viability counter screen (AID 1224834). Further: nearly all actives have a fitted effect of over 30% in size. Further: potency means the concentration at half of the fitted maximal effect. In a few lines:
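In this quantitative HTS format, ERR cells receive compounds in DMSO and are incubated for 17.5 h at 37 C. Live-cell protease activity is then detected with CellTiter-Fluor.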

The target in test [3] is Luciferin 4-monooxygenase (Photinus pyralis) (UniProt P08659). Put plainly: qHTS assay to identify small molecule inhibitors of firefly luciferase (AID 1224835). Further: series mostly up to about 120 µM; nearly all actives have a fitted effect of over 25% in size. Summed up:
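Biochemical qHTS: compounds run as interplate titrations against purified firefly enzyme, with D-luciferin and ATP each at its KM concentration. Light output recorded by CCD imaging.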

A short description of test [4]: qHTS assay to identify small molecule agonists of the constitutive androstane receptor (CAR) signaling pathway - cell viability counter screen (AID 1224836). Further: nearly all actives have a fitted effect of over 45% in size. Further: potency means the concentration at half of the fitted maximal effect. Summed up: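 Using CellTiter-Fluor, viability of HepG2 cells harbouring hCAR and CYP2B6-2.2kb was measured following 23 h incubation with a 15-concentration compound series plus PK11195 (0.75 uM final).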
A short description of test [5]: qHTS assay to identify small molecule antagonists of the constitutive androstane receptor (CAR) signaling pathway - cell viability counter screen (AID 1224837). Further: series mostly up to about 92 µM; nearly all actives have a fitted effect of over 45% in size. Summed up: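 In quantitative HTS format, compounds at 15 concentrations were applied to HepG2 cells double-transfected with hCAR and CYP2B6-2.2kb under 50 nM CITCO stimulation; live-cell protease activity was read after 23 hr via CellTiter-Fluor.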

Test [6] is described as follows: qHTS RealTime-Glo MT Cell Viability Assay in HepG2 cells - 24 hour (AID 1224867). Further: nearly all actives have a fitted effect of over 50% in size. Further: potency means the concentration at half of the fitted maximal effect. In a few lines:
(§1)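 Real-time, nonlytic viability: 600 HepG2 cells/well mixed with NanoLuc enzyme plus prosubstrate; 5 h settle, compound (DMSO) added by pintool; luminescence monitored over 40 h at 37 C.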

Test [7] in a line: qHTS RealTime-Glo MT Cell Viability Assay in HEK293 cells - 32 hour (AID 1224868). Further: nearly all actives have a fitted effect of over 50% in size. Further: potency means the concentration at half of the fitted maximal effect. In a few lines:
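Cells + reagent dispensed (600 cells/well, HEK293) → 5 h at 37 C/5% CO2 → 23 nL compound in DMSO pinned → 40 h at 37 C → luminescence read at 0, 8, 16, 24, 32, 40 h.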

The nature of test [8]: A CellTox Green Cytotoxicity Assay to monitor cytotoxicity in HepG2 cells - 40 hour (AID 1224879). Further: nearly all actives have a fitted effect of over 40% in size. Further: potency means the concentration at half of the fitted maximal effect. Summed up: (§2)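 Fluorescent DNA-binding dye, 600 HepG2 cells/well, 5 h preincubation then compound in DMSO; same plates read at 0–40 h, 37 C.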
The nature of test [9]: A CellTox Green Cytotoxicity Assay to monitor cytotoxicity in HepG2 cells - 32 hour (AID 1224883). Further: nearly all actives have a fitted effect of over 50% in size. Further: potency means the concentration at half of the fitted maximal effect. Summed up: as §2
A short description of test [10]: A CellTox Green Cytotoxicity Assay to monitor cytotoxicity in HEK293 cells - 8 hour (AID 1224884). Further: nearly all actives have a fitted effect of over 35% in size. Summed up: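 Homogeneous no-lysis format: HEK293 cell suspension mixed with CellTox Green reagent, seeded, incubated 5 h at 37 C/5% CO2, then dosed by pintool with compound in DMSO.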
Test [11] can be described thus: qHTS RealTime-Glo MT Cell Viability Assay in HepG2 cells - 16 hour (AID 1224885). Further: nearly all actives have a fitted effect of over 50% in size. Further: potency means the concentration at half of the fitted maximal effect. In a few lines:
as §1

A short description of test [12]: qHTS assay to identify small molecule agonists of the sonic hedgehog signaling (Shh) pathway - cell viability counter screen (AID 1259366). Further: nearly all actives have a fitted effect of over 50% in size. Further: potency means the concentration at half of the fitted maximal effect. Summed up:
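Same-well cytotoxicity read. Gli1-Luc reporter 3T3 cells; compounds 24hr, 37C/5% CO2; CellTiter-Fluor fluorescence.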

Test [13] in a line: qHTS assay to identify small molecule antagonists of the sonic hedgehog signaling (Shh) pathway - cell viability counter screen (AID 1259367). Further: nearly all actives have a fitted effect of over 55% in size. Further: potency means the concentration at half of the fitted maximal effect. Summed up: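 Tox21 library chemicals were tested on a Gli1-Luc NIH/3T3 clone (2,000 cells/well) stimulated by conditioned medium; viability was quantified as fluorescence from CellTiter-Fluor reagent added at 23 hr.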
The target in test [14] is Estrogen receptor (Homo sapiens) (UniProt P03372). Put plainly: qHTS assay to identify small molecule agonists of the estrogen receptor alpha (ER-alpha) signaling pathway in the presence of an antagonist (AID 1259383; calls by dose curve; further: top concentration of the series differs between compounds; nearly all actives have a fitted effect of over 15% in size). In a few lines:
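ER-alpha agonism measured under antagonist challenge: 10.0nM ICI-182,780 (final) plus compound, 15 concentrations, 22hr, VM7Luc4E2 ERE-luciferase cells. Read by luminescence.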

Test [15] can be described thus: qHTS assay to identify small molecule agonists of the estrogen receptor alpha (ER-alpha) signaling pathway in the presence of an antagonist - cell viability counter screen (AID 1259386).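 Further: series mostly up to about 92 µM; cells exposed to compounds for 22 h at 37 °C before the viability read; nearly all actives have a fitted effect of over 30% in size.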 In a few lines: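 Steps: 5-day stripped-FBS culture; seed and incubate 24hr; add ICI-182,780 (10.0nM final); pin 15-point compound titration; incubate 22hr at 37C; add CellTiter-Fluor at 21hr; read fluorescence.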

The nature of test [16]: qHTS assay to identify small molecule antagonists of the TGF-beta/Smad signaling pathway - cell viability counter screen (AID 1346824). Further: nearly all actives have a fitted effect of over 50% in size. Summed up: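 SBE-bla HEK 293T cells, incubated overnight, then compound plus 0.25 ng/mL TGF-beta1 (stock added) for 5 hr at 37 C. Viability was read in the same wells by CellTiter-Glo luminescence after 30 min at room temperature.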
Test [17] in a line: qHTS assay to identify small molecule agonists of the TGF-beta/Smad signaling pathway - cell viability counter screen (AID 1346829). Further: top concentration of the series differs between compounds; nearly all actives have a fitted effect of over 45% in size. Summed up: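 Here the cytotoxicity of library compounds is measured in SBE-bla HEK 293T cells treated for 5 hr, using CellTiter-Glo added to wells already read for the beta-lactamase reporter.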
Test [18] in a line: Caspase-3/7 induction in CHO-K1 cells by small molecules, qHTS cell viability counter screen (AID 1346979). Further: nearly all actives have a fitted effect of over 35% in size. Further: potency means the concentration at half of the fitted maximal effect. In a few lines:
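CellTiter-Fluor viability check, qHTS format: wild-type CHO-K1, 16hr compound treatment, 1hr reagent incubation, fluorescence read.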

Test [19] has as its target Nuclear receptor subfamily 1 group I member 2 (Homo sapiens) (UniProt O75469). Put plainly: Human pregnane X receptor (PXR) small molecule agonists, qHTS assay (AID 1346982). Further: nearly all actives have a fitted effect of over 35% in size. Further: potency means the concentration at half of the fitted maximal effect. Summed up: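 After plating in 5% charcoal-stripped FBS and a 5 hr rest, PXR-Luc HepG2 cells received compounds in DMSO. Following 24 hr at 37 C, ONE-Glo was added and light output read.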
The target of test [20] is Cytochrome P450 2C9 (Homo sapiens) (UniProt P11712). The test can be described thus: Cytochrome P450 Family 2 Subfamily C Member 9 (CYP2C9) small molecule antagonists: luciferase reporter qHTS assay (AID 1671198). Further: nearly all actives have a fitted effect of over 50% in size. Further: potency means the concentration at half of the fitted maximal effect. In a few lines:
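P450-Glo proluciferin substrate with CYP2C9 enzyme; 10 min RT preincubation, then NADPH regeneration 1 h at 37C; luciferin detection reagent 20 min RT, luminescence in relative luminescence units.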

Sequence of Estrogen receptor (Homo sapiens) (P03372 whole entry, looked up): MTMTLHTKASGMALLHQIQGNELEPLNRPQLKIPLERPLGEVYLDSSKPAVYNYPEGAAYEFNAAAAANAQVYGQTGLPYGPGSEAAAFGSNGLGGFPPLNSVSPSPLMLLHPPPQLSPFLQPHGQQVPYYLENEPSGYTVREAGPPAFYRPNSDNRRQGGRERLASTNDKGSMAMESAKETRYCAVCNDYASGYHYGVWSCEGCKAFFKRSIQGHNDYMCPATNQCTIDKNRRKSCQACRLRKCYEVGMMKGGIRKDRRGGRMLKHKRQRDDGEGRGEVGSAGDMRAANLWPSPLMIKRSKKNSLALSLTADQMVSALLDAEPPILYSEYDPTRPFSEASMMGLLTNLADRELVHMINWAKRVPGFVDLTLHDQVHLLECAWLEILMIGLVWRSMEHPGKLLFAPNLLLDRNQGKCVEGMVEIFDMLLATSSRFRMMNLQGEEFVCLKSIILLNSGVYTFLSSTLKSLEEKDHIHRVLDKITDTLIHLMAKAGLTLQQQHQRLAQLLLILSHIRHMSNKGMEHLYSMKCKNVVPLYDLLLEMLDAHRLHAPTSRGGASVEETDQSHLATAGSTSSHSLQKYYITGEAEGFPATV
Sequence of Nuclear receptor subfamily 1 group I member 2 (Homo sapiens) (O75469 whole entry, looked up): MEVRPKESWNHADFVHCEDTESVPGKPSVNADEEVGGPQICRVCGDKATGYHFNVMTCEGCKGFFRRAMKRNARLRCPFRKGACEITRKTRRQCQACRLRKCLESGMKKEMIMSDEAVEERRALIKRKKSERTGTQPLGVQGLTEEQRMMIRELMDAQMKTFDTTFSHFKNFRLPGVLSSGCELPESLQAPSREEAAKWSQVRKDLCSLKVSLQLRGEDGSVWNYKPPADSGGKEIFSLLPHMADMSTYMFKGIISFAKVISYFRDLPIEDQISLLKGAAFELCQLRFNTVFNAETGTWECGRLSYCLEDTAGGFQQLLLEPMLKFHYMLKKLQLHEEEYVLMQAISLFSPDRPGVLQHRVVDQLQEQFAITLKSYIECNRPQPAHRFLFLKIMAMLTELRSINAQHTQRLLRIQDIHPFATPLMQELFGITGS
Sequence of Luciferin 4-monooxygenase (Photinus pyralis) (P08659 whole entry, looked up): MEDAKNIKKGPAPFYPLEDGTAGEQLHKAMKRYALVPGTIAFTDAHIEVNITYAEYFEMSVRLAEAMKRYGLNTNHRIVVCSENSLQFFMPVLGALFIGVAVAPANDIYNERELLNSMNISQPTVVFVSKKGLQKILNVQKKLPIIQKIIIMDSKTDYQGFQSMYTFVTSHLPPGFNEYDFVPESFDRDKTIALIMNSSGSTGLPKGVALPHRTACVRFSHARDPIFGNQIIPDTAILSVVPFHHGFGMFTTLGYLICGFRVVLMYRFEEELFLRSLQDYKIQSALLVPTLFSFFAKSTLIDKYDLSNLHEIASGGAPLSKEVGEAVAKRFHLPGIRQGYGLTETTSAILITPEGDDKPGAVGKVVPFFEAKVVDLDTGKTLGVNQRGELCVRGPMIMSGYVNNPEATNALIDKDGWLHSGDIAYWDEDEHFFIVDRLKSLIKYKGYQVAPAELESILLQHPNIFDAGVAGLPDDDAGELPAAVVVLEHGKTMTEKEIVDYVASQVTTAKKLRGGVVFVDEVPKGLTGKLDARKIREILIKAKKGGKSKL
Sequence of Cytochrome P450 2C9 (Homo sapiens) (P11712 whole entry, looked up): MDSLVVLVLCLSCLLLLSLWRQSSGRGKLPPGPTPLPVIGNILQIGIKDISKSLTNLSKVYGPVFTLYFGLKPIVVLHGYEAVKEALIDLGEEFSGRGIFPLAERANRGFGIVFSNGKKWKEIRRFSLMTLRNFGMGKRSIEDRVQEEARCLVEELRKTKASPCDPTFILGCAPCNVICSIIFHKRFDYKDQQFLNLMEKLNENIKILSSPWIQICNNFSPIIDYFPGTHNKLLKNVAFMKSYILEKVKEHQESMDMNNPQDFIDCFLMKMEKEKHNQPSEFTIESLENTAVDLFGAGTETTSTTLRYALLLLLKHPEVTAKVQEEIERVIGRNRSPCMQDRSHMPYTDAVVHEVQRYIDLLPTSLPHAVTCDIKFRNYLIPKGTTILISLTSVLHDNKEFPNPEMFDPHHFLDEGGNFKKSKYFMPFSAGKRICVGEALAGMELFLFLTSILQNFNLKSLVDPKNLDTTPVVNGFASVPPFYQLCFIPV

Consider `CCN(CC)C(=O)Cl`, for which the Potency entry in test [1], in test [2], in [3], in test [4], in [5] and in test [6] was “inactive” in each case. Besides, the Potency entry in [7], in [8], in [9], in [10], in test [11] and in [12] was “inactive” each time. Further, the Potency entry in [13], in [15], in test [16], in test [18], in test [19] and in test [20] was “inactive” each time. The outcome in test [14] and in test [17] was inactive.
For `OC(Cc1ccccc1Cl)(Cn1[nH]cnc1=S)C1(Cl)CC1` (stereo unspecified), the Potency result in test [1], in [4], in [5], in [6], in [8] and in test [9] was “inactive” throughout. Moreover, the Potency result in test [10], in test [11], in [12], in [13] and in test [15] was “inactive” each time. Further, the result in test [14] and in test [17] was inactive. Further, the Potency in test [20] is 0.894 µM (active).
Turning to `Cc1cc(C(C)(C)c2ccc(O)c(C)c2)ccc1O`, the Potency entry in test [1], in [3], in test [6], in test [11] and in test [16] was “inactive” in each case. In addition, the Potency in test [2] was 51.9 µM (active); in [7], 23.4 µM (active); in [12], 58.2 µM (active); in test [13], 46.2 µM (active); in [18], 41.2 µM (active); in test [19] it was 58.2 µM (active). Moreover, the Potency in test [20] is 5.37 µM (active). Moreover, the call in test [17] was inactive.
Regarding `ClC1=C(Cl)[C@]2(Cl)[C@@H]3[C@@H](Cl)[C@H]4O[C@H]4[C@@H]3C1(Cl)C2(Cl)Cl`, the Potency entry in test [3], in [4], in [5], in test [12], in [13] and in test [15] was “inactive” throughout. Besides, the Potency result in test [16] is “inactive”. The result in test [14] and in test [17] was inactive. Also, the Potency in [19] is 30.6 µM (active); in test [20], 39.9 µM (active).
For `c1ccc2c(c1)Sc1ccccc1N2CC1CN2CCC1CC2` (stereo unspecified), the Potency entry in [1], in test [3], in [15], in [16] and in [20] was “inactive” throughout. Besides, the Potency in test [2] is 29.8 µM (active); in test [4], 29.8 µM (active); in [6], 21.3 µM (active); in test [8], 19 µM (active); in test [9], 21.3 µM (active); in [11], 23.9 µM (active). Moreover, the Potency in [12] is 11.9 µM (active); in test [13] it was 11.9 µM (active); in test [18], 29.8 µM (active). For the same compound, the compound was called inactive in test [17].
For `Clc1ccccc1-c1ccccc1Cl`, the Potency entry in test [2], in test [3], in [4], in test [5], in test [6] and in test [11] was “inactive” throughout. Besides, the Potency result in [12], in test [13], in [15], in [16] and in test [18] was “inactive” each time.
Take `CCOC(=O)C(O)(c1ccc(Cl)cc1)c1ccc(Cl)cc1`: the Potency is 49.1 µM (active) in [2]; 22.1 µM (active) in test [7]; “inactive and 43.6 µM (active)” in test [8]; “inactive and 43.6 µM (active)” in test [9]; 61.8 µM (active) in test [18]; 27.6 µM (active) and inactive in [19]. Further, the Potency in test [20] is 10.1 µM (active) and 7.96 µM (active). The Potency entry in test [3], in test [4], in test [5], in test [6], in test [10] and in test [11] was “inactive” throughout. Moreover, the Potency result in test [15] and in test [16] was “inactive” each time. The result in [14] and in [17] was inactive.
